This is an account of results in PubChem BioAssay (NCI).

The panel holds about 83,000 compounds, 20% with a hit somewhere; the sample as a whole holds those more often.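 Step 1: grow cells in 96-well plates. Step 2: add test compound at a single concentration. Step 3: incubate 48 h. Step 4: record percent growth.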 Calls of active or inactive are those of the source. Rule for the calls: active = growth percent below 10; inactive = the rest.

One assay has as its system HCC-2998 colon. In words: NCI-60 one-dose screen, 48 h (100 = growth as untreated, 0 = no growth, -100 = all killed). Conditions: 10 µM.
Consider `COc1ccc2[nH]c(=O)c(CSc3nccc(-c4ccc(Cl)cc4)n3)cc2c1`, for which the growth was 48.3% (inactive). Same read-out and setting: the same measure for `CN1CCN(c2ccc(C(=O)/C=C/c3cc(Br)ccc3F)cc2)CC1`: -63.2% (active). Take `O=c1cc(-c2ccccc2)oc2cc(OCCCCNCc3ccccc3)cc(O)c12`: the growth is -96.7% (active).

A further assay has as its system KM12 colon. Described as above. The note with it: 10 µM.
Take `CN1C(=O)N(C)C2SC(N/N=C/C=C/c3ccccc3)=NC21` (centres undefined): the growth is 58% (inactive). Still for that read-out and setting: the same measure for `Cc1ccc(NC(=O)c2ccc(-n3c(=O)[nH]c4ccccc4c3=O)cc2)cc1`: 96.7% (inactive); for `COc1cccc(/C=N/NC(=O)c2ccc3nc(-c4ccc(Cl)cc4)[nH]c3c2)c1O`: -85.2% (active); for `COc1ccc2[nH]c(=O)c(CSc3nccc(-c4ccc(Cl)cc4)n3)cc2c1`: 31.7% (inactive). Turning to `COc1ccc2ncc(C#Cc3cncc(C(=O)Nc4ccc(CN5CCN(C)CC5)c(C(F)(F)F)c4)c3)n2n1`, the growth was -95% (active). The same measure, in the same setting: the same measure for `O=C(CS(=O)(=O)c1oc(-c2ccc(Cl)cc2)nc1S(=O)(=O)c1ccccc1)N1CCCC1`: 61.7% (inactive); for `CC1=N/C(=C\c2ccc(N(C)C)cc2)C(=O)N1CCc1ccc(S(N)(=O)=O)cc1`: 104% (inactive). As to `CCN1CCN(c2ccc(NC(=O)Nc3ccc(-c4cc(C(=O)NC(C)C)c5ncccc5n4)cc3)cc2C(F)(F)F)CC1`, the growth is -83.7% (active).

Consider `O=C(c1ccc(Cl)cc1)C1[C@H](c2ccccc2Br)[C@@H](c2ccccc2)NC12C(=O)Nc1ccccc12` (some centres undefined), for which the growth was 15.2% (inactive). Same read-out and setting: then `CN1CCN(c2ccc(Nc3nc(NCCCNC(=O)C4CCCCC4)c4sccc4n3)cc2)CC1`, with 63.7% (inactive); and `CC1(c2ccccc2)NC(=O)N(CC(=O)Nc2ccc(C(=O)/C=C/c3ccc(Cl)cc3)cc2)C1=O` (centres undefined), with -81.4% (active). Turning to `CC(C)c1ccc(C(=O)Nc2sc3c(c2C(N)=O)CCC(=O)C3=O)cc1`, the growth is 98.6% (inactive).

For the compound `O=c1c2ccccc2nc(COc2ccccc2)n1/N=C/c1ccc(N2CCOCC2)cc1`, the growth was 90.7% (inactive). As to `CCN1CCN(Cc2ccc(NC(=O)c3cccc(-n4cc(-c5ccc(NC(C)=O)nc5)nn4)c3)cc2C(F)(F)F)CC1`, the growth is 22.9% (inactive). On the same count and under the same terms, the same measure for `CCOC(=O)C1NN(c2ccc(S(N)(=O)=O)cc2)c2nc3nc(-c4cccs4)cc(-c4cccs4)c3c(=O)n21` (centres undefined): 69.7% (inactive); for `CN1CCN(c2ccc(C(=O)/C=C/c3cc(Br)ccc3F)cc2)CC1`: 8.8% (active); for `CN(CCF)c1ccc(/C=C/C(=O)c2ccc(N)cc2O)cc1`: 44.4% (inactive). Same read-out and setting: the same measure for `CC1(C)CC[C@]2(C(=O)O)CC[C@]3(C)C(=CC[C@@H]4[C@@]5(C)C/C(=C/c6ccncc6)[C@H](O)C(C)(C)[C@@H]5CC[C@]43C)[C@@H]2C1`: 21.1% (inactive). On the same count and under the same terms, the same measure for `CN(C)c1cccc2c(S(=O)(=O)Nc3cccc(-c4csc(NC(=O)CCCCCN5CCN(c6cc7c(cc6F)C(=O)N(C6CCC(=O)NC6=O)C7=O)CC5)n4)c3)cccc12` (centres undefined): 104% (inactive). Consider `O=C(CSc1nnc(-c2ccc3nc(-c4ccccc4)[nH]c3c2)o1)Nc1ccc(Br)cc1`, for which the growth was 53.9% (inactive). In the case of `CCNCCCn1c2c(c3cc(OC)c(OC)cc3c1=O)C(=O)c1cc3c(nc1-2)OCO3`, the growth is 33.7% (inactive). `Cn1c(O)c(N=Nc2nc(-c3cc4ccccc4oc3=O)cs2)c2cc(Br)ccc21`: the growth was 95.5% (inactive). Regarding `Clc1ccc(/C=N/Nc2ncnc3sc4c(c23)CCN(Cc2ccccc2)C4)cc1`, the growth was -26.9% (active). The same measure, in the same setting: the same measure for `Cc1ccc(CSc2nc(-c3ccc(F)cc3)c(C#N)c(=O)[nH]2)cc1`: 97% (inactive); for `COc1csc(/C=N/NC(=O)c2[nH]c3ccc(Br)cc3c2-c2ccccc2)c1`: 3.46% (active); for `CCOC(=O)N/C(=C1/OCCN1C)[P+](c1ccccc1)(c1ccccc1)c1ccccc1`: 51.3% (inactive). Same read-out and setting: then `COc1ccc(/C=C/C(=O)c2ccc(S(=O)(=O)NCCNc3nc(Nc4ccc(F)cc4)nc(N(C)C)n3)cc2)cc1`, with -26.1% (active); and `N#Cc1c(NC(=O)c2ccc(C(F)(F)F)c(Cl)c2)sc2c1CCC(=O)C2`, with -28.4% (active); and `O/N=C(\CSc1nnc(-c2c[nH]c3ccccc23)n1-c1ccccc1)c1ccc(Cl)cc1`, with 21.4% (inactive). Regarding `CN1CCCN(Cc2ccc(C(=O)Nc3cccc(Nc4ccc5c(O)cccc5n4)c3)cc2C(F)(F)F)CC1`, the growth was -11% (active). In the case of `O=c1[nH]c2ccccc2cc1CSc1ccc(Nc2nccc(-c3ccc(C(F)(F)F)cc3)n2)cc1`, the growth was 46.8% (inactive).
